# Source: PubChem BioAssay (The Scripps Research Institute Molecular Screening Center)
# SRC3 TRFRET art: TR-FRET detection interference compounds, artefact control for PPARgamma SRC-3 recruitment agonists, biochemical, TR-FRET ratio; 99,000 tested, 0.39% active; TR-FRET ratio at 8 µM; TR-FRET artefact counter-screen, PPARgamma/SRC-3 format; active compounds read high
# PPARg SRC-3 ag: PPARgamma agonists recruiting SRC-3 coactivator, primary screen, biochemical. Peroxisome proliferator-activated receptor gamma (Homo sapiens), P37231. biochemical PPARgamma/SRC-3 coactivator recruitment assay. activation, % at 8 µM. 200,000 tested, 0.26% active. AID 731, 2007; in the data active = activation above about 23%
# Target sequence (P37231 whole entry, looked up): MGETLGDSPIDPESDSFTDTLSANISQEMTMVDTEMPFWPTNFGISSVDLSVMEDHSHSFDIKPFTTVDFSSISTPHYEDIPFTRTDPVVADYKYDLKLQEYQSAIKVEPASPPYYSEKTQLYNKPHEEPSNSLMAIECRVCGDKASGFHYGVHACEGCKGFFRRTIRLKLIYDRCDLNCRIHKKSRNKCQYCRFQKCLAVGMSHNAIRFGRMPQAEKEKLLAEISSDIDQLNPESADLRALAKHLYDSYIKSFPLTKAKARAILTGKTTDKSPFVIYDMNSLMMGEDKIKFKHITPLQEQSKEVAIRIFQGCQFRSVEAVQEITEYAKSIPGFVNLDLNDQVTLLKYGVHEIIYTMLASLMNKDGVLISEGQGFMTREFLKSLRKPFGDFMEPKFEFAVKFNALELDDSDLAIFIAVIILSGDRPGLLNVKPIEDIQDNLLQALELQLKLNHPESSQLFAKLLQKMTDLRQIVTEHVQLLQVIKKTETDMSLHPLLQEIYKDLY
# SRC1 TRFRET art: TR-FRET detection interference compounds, primary screen, artefact control for PPARgamma SRC-1 recruitment agonists, biochemical, TR-FRET emission ratio; TR-FRET detection artefact counter-screen; active compounds read high; TR-FRET ratio at 8 µM; 99,000 tested, 0.34% active; AID 1051, 2008; in the data active = TR-FRET ratio above about 2300
# TR-FRET SRC-2 ct: TR-FRET signal artefacts, primary screen, artefact control for PPARgamma SRC-2 agonist project, biochemical; TR-FRET artefact counter-screen; active compounds read high; TR-FRET ratio at 8 µM; 200,000 tested, 0.4% active; AID 1049, 2008
# PPARg SRC2 recr: agonists of PPARg-SRC-2 recruitment, primary screen, biochemical, HTS. AID 1032, 2008. PPARgamma LBD-SRC-2 recruitment. activation, % at 8 µM. Peroxisome proliferator-activated receptor gamma (Homo sapiens), P37231. 200,000 tested, 0.34% active; in the data active = activation above about 22%
# PPARg SRC1 recr: PPARgamma agonists recruiting SRC-1 coactivator, primary screen, biochemical | AID 631, 2007 | PPARgamma-SRC-1 coactivator recruitment biochemical assay | Peroxisome proliferator-activated receptor gamma (Homo sapiens), P37231 | 200,000 tested, 0.41% active | activation, % at 8 µM; in the data active = activation above about 19%
# Hits are given with their value; 0 = inactive; - = no result given. In the library only some 0.9% were active in any assay of this set; here they are far more common. Rule as the data show it, unless noted: active = TR-FRET ratio above about 2000; inactive = the rest.
SMILES,SRC3 TRFRET art,PPARg SRC-3 ag,SRC1 TRFRET art,TR-FRET SRC-2 ct,PPARg SRC2 recr,PPARg SRC1 recr
Cc1cc(C)cc(NC(=S)N2CCC(NC(=O)c3ccccc3C)CC2)c1,0,0,0,0,0,0
CCOC(=O)c1sc(=NC(=O)CCSc2ccccc2)n(C)c1C,2393,0,0,0,0,0
Cc1ccc2c(ccc(=S)n2C)c1,2121,0,0,0,0,0
CC1CCc2c(sc3nc(SCC(=O)NCc4ccco4)nc(N)c23)C1 (stereo unspecified),-,0,-,0,0,21
CCOc1ccccc1-c1c2cc(O)c(=O)cc-2oc2cc(O)c(O)cc12,0,0,0,0,0,0
Cc1[nH]c2ccccc2c1/C=N/Nc1ccccn1,0,0,0,2002,0,0
CSc1ccccc1NC(=O)c1cc2ncc(Br)cn2n1,2070,0,2400,0,0,0
CCN(CC)CCCNC(=O)c1ccc2c(SCC(=O)O)c3c(nc2c1)CCC3,0,0,0,0,23.1,0
CCn1cc(C(=O)O)c(=O)c2cc(F)c(N3CCN(S(=O)(=O)c4ccc(NC(=O)OC)cc4)CC3)cc21,0,0,0,0,0,0
O=C(C1CCCO1)N1CCN(C(=S)Nc2ccccc2F)CC1 (stereo unspecified),0,0,0,0,0,0
O=C(NCc1n[nH]c(=S)n1-c1ccc(Br)cc1)c1ccc(S(=O)(=O)N2CCOCC2)cc1,0,0,0,0,22.3,0
CCOC(=O)/C(C#N)=C\c1ccc(CC)s1,-,0,-,0,0,0
Cc1ccc(S(=O)(=O)Nc2nc(C)c(NC(=O)Nc3ccc(Cl)cc3Cl)s2)cc1,-,0,-,0,0,0
COc1ccc(-c2nc(N3CCCCCC3)sc2C(=O)c2ccccc2)cc1,-,0,-,2098,0,0
O=C1OCCC1Sc1nnc(-c2ccc(Br)cc2)o1 (stereo unspecified),-,0,-,0,23.9,0
COc1ccc(C2=NN(C(=O)CSc3nc4ccccc4s3)C(c3ccc(OC)cc3)C2)cc1 (stereo unspecified),0,0,0,0,0,0
O=C1OCCN1C(=O)[C@H]1[C@H](c2ccc(Cl)cc2)C(c2cccc(Cl)c2)=NN1c1ccccc1,2817,0,3296,2617,0,0
CCOC(=O)c1sc(NC(=O)CSc2nnnn2-c2ccc(C)c(C)c2)nc1C,-,0,-,4861,156,0
COc1ccc(CC(=O)Nc2nc(-c3cc(OC)ccc3OC)cs2)cc1,0,0,0,0,0,0
CC(=O)Nc1ccc(Nc2cc(C)nc3c(-c4ccccc4)cnn23)cc1,0,0,0,0,0,0
[O-][n+]1c2c(nc3c1-c1ccccc1C3O)CCCC2 (stereo unspecified),0,0,0,0,0,0
O=C(c1cnn2c(C(F)F)cc(-c3ccccc3)nc12)N1CCCc2ccccc21,-,0,-,0,0,0
O=C(CSc1ncnc2c1nnn2Cc1ccccc1F)N1CCN(c2ccccc2)CC1,-,0,-,2938,67.4,0
COc1ccc(C(=O)N=c2sc3ccccc3n2C)cc1OC,0,0,4952,0,0,167.8
O=C(c1cc(-c2cccs2)nc2ccccc12)N1CCN(c2ccccc2)CC1,0,0,0,0,0,0
SMILES,SRC3 TRFRET art,PPARg SRC-3 ag,SRC1 TRFRET art,TR-FRET SRC-2 ct,PPARg SRC2 recr,PPARg SRC1 recr
COc1cc(OC)cc(-n2nnnc2SCC(=O)Nc2ccc(C(C)=O)cc2)c1,-,0,-,0,0,51
COc1ccc(N2C(=O)c3ccccc3NC2c2ccc(OC)c(COc3ccccn3)c2)cc1 (stereo unspecified),0,0,0,0,0,0
Cn1c(SCC(=O)c2ccc3c(c2)Cc2ccccc2-3)nnc1-c1cccc(N)c1,0,0,0,0,0,0
Cc1c(-c2ccccc2)sc2nc[nH]c(=S)c12,2134,0,0,0,0,0
Cc1cc(NC(=O)c2cc(-c3ccc(C)s3)nc3ccccc23)no1,-,0,-,0,0,0
CC(C)N(C)C(=O)C(=O)c1cccn1-c1cccc(Cl)c1C#N,0,0,2315,0,0,0
COc1ccc(-n2nnnc2SCC(=O)c2cc3ccccc3o2)cc1,-,0,-,2072,0,0
O=C(c1cccc(C(F)(F)F)c1)N1CCN(c2cc(=O)[nH]nc2-c2ccccc2)CC1,-,33,-,0,0,0
COC(=O)Cc1ccc(NC(=S)N2CCN(c3cc(Cl)ccc3C)CC2)cc1,0,0,0,0,0,0
O=C(COc1ccc(Cl)cc1)Nc1nc(-c2ccc(S(=O)(=O)N3CCOCC3)cc2)cs1,-,0,-,2847,0,0
N#CC(C#N)=c1ccc2c(c1)NC1(CCCCC1)N=2,-,29,-,0,28,39
Oc1ccc(-c2n[nH]c(=S)n2Cc2ccco2)cc1,-,0,-,0,0,0
Cc1nnc(SCC(=O)NCCc2ccccc2)s1,0,0,0,0,0,0
NS(=O)(=O)c1ccc(NC(=S)NCc2ccc(Cl)cc2)cc1,-,30.4,-,0,0,0
CSc1nc(N)nc(SCC(=O)C23CC4CC(CC(C4)C2)C3)c1C#N,-,0,-,0,0,0
Cc1ccc(NS(=O)(=O)c2ccc(OCC(=O)NCc3cccnc3)cc2)cc1,0,0,0,0,27,0
Cc1nc2ncccn2c1-c1csc(Nc2ccccc2)n1,0,0,0,0,0,0
Cc1ccc(S(=O)(=O)NC(=O)COc2ccccc2)cc1,0,0,0,0,0,21
CCC(=O)N1CCN(c2nc3ccccc3s2)CC1,-,0,-,0,0,0
Cc1cc(C)cc(NC(=O)Cc2ccc(-n3cccc3)cc2)c1,0,0,0,0,0,0
C#CCn1c(=NC(=O)c2cc(Cl)sc2Cl)sc2cc(S(N)(=O)=O)ccc21,2182,0,0,2016,0,0
COc1ccc(-c2cn(-c3ccccc3)c3[n+]2CCS3)cc1,0,0,0,0,0,0
COc1cc(C(=O)N/N=c2/sc3ccccc3n2C)cc(OC)c1OC,0,0,0,0,0,0
O=C(CSc1nnnn1Cc1ccccc1)NCC(=O)c1ccccc1,-,0,-,0,22.7,0
O=C1c2ccccc2C(=O)c2c1ccc1c(=O)n(-c3ccccc3)[nH]c21,0,0,0,0,0,0
COc1ccc(-c2nnc(SCc3nnc(-c4ccc(Cl)cc4)o3)n2-c2ccccc2)cc1,-,0,-,0,0,0
NC1=Nc2cccc3cccc1c23,0,0,0,0,0,0
CC(C)C(C)(C#N)NC(=O)CSc1nc2scc(-c3ccco3)c2c(=O)n1-c1ccccc1 (stereo unspecified),-,0,-,2013,0,0
